# About 83,000 compounds went through this panel and 20% of them were active in at least one assay; those are over-represented in the sample as a whole.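 Negative percent growth values reflect cell death: -40 means 40% of the cells present at the start died, and -100 means all died.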 Unmarked numbers belong to inactive results. The source made the active and inactive calls.
# Test system: HOP-62 NSCLC
# Assay: NCI-60 one-dose screen, 48 h (100 = growth as untreated, 0 = no growth, -100 = all killed)
# Settings: 10 µM
# Procedure: Growth inhibition of the HOP-62 human Non-Small Cell Lung tumor cell line is measured as a screen for anti-cancer activity. Cells are grown in 96 well plates and exposed to the test compound for 48 hours. Compounds are tested at a single concentration, which is 10^-5 M for most compounds. The reported endpoint is percent growth (GI% or GIPRCNT), where numbers from 0 - 100% represent growth inhibition, and numbers from -100% - 0 represent cell death. For example, a value of 40 represents 60% growth inhibition. A value of 0 means no net growth occurred over the course of the experiment. A value of -40 indicates 40% of cells at the beginning of the experiment died by the end of the experiment. A value of -100 means all cells are dead at the end of the experiment.
# NCI-60 Human Tumor Cell Lines Screen was performed using the standard one-dose NCI protocol, which is described in more detail at https://dtp.cancer.gov/discovery_development/nci-60/default.htm.
# Compounds with GIPRCNT values below 10 were considered active. Activity score was based on GIPRCNT using the following formula: […]
# Score is 0 for GIPRCNT values of 100 or above, 50 for GIPRCNT values of 0, and 100 for GIPRCNT values of -100.
row,Compound,growth
1,O=C1/C(=C/c2ccc(O)cc2)Oc2ccc(Cl)cc21,85.6%
2,O=C(CCc1ccccc1)N1CCN(C(=O)CCc2ccccc2)CC1,105%
3,Cc1ccc2c3c(cccc13)-c1ccccc1C2=O,93.6%
4,O=C(O)c1ccc(CNc2ccc(C(=O)CCl)cc2)cc1,98.5%
5,CCCCCN(CCCCC)C(C)C(O)c1ccc2cc(Cl)c3ccccc3c2c1 (stereo not given),92.1%
6,CCOC(=O)c1c(C(F)(F)F)n([O-])c2ccc(OC)cc2[n+]1=O,17.1%
7,FC(F)(F)c1ccc(-c2ncc(-c3ccc(C(F)(F)F)cc3)c(NCc3cc(C(F)(F)F)cc(C(F)(F)F)c3)n2)cc1,62.6%
8,COc1cccc(-c2nnc(COc3ccc(-c4nc5ccc(C)cc5[nH]4)cc3OC)o2)c1,101%
9,Cc1ccc(C(=O)O)c(N)c1C,90.2%
10,COc1cc(/C=C/C(=O)c2cc(-c3ccc(F)cc3)ccc2O)cc(OC)c1OC,115%
11,COc1ccc(C(=O)/C=C/c2cc(-c3ccc4c(c3)OCO4)n[nH]2)cc1OC,51.1%
12,N=C(N)c1ccc(-c2ccc(-c3ccccc3)s2)cc1F,-83% (active)
13,Oc1[nH]c2ccccc2c1/C=c1/cc2c(c(-c3ccc(C(F)(F)F)cc3)n1)=Nc1ccccc1-2,85%
14,COC1OC2COC(c3ccccc3)OC2C(=O)C1NC(=O)c1ccccc1 (stereo not given),86.9%
15,CC(=O)c1ccc(NCn2nc(-c3ccc(Cl)cc3)oc2=S)cc1,69.9%
16,Cn1cnc([N+](=O)[O-])c1/C=C1\Oc2ccc(Cl)cc2C1=O,93.5%
17,Cn1c([N+](=O)[O-])cnc1C=C1C(=O)c2ccccc2C1=O,74.7%
18,COC(=O)[C@]12CC[C@@H](C)[C@H](C)[C@@H]1C1=CC[C@@H]3[C@@]4(C)CC(=O)[C@H](O)[C@@]5(C)COC(=C45)C[C@@]3(C)[C@]1(C)CC2,-74.7% (active)
19,COc1ccc(/C=C2\CCC3C(CCCC34OCCO4)C2=O)cc1 (stereo not given),99.3%
20,COc1cc(C(c2c[nH]c3ccccc23)N2CCCC2)ccc1OCc1ccccc1 (stereo not given),90.3%

row,Compound,growth
1,COC(=O)[C@]12CC[C@@H](C)[C@H](C)[C@@H]1C1=CC[C@@H]3[C@@]4(C)C[C@@H](O)[C@H](O)[C@@](C)(CO)[C@@H]4[C@H](O)C[C@@]3(C)[C@]1(C)CC2,-59.5% (active)
2,COc1cc(C(=O)n2nc(N)c3c(C)cc(C)nc32)cc(OC)c1OC,79.3%
3,COc1cc(CSc2nc3ccc(C)cc3c(=O)n2Cc2ccccc2)cc(OC)c1OC,40.5%
4,O=C(N/N=C/c1ccccc1O)c1ccccc1,38.9%
5,COc1cc(N=C2C(=O)N(Cc3ccccc3)c3ccccc32)cc(OC)c1OC,101%
6,CCn1nc(-c2ccccn2)c2cccnc2c1=S,98%
7,CC1(C)CNC(=O)N1,92.6%
8,NC(N)=NS(=O)(=O)c1ccc(Nc2ccc3nnc(-c4ccncc4)n3n2)cc1,110%
9,NC1CCC(Nc2nc(NCc3ccc(-c4ccco4)nc3)c3ncn(C4CCCC4)c3n2)CC1 (stereo not given),-17.1% (active)
10,S=C(Cc1ccc(-c2ccccc2)cc1)N1CCOCC1,93.6%
11,CNC(=S)Sc1ccc([N+](=O)[O-])cc1[N+](=O)[O-],83%
12,O=[N+]([O-])c1ccc(-c2nc(Cl)c3c(n2)CCCC3)o1,64%
13,[O-]c1c[n+](-c2ccc(Cl)cc2)no1,91.3%
14,CC(=O)n1nc(C(=O)OC(C)(C)C)c2cc(F)c(F)cc21,99%
15,CNC(=O)c1cc(Oc2ccc(NC(=O)Nc3ccc(Cl)c(OC4CCCCC4)c3)c(F)c2)ccn1,70.5%
16,C/C(=N\NC(N)=S)C(C)(C)O,104%
17,O=C(NNC(=O)c1ccncc1)Nc1ccc([N+](=O)[O-])cc1,97%
18,CN(C)c1ccc2c(c1)OC(N)=C(C#N)C2c1ccc2c(c1)CCCN2C (stereo not given),31.7%
19,N#CN1CC[C@H](C(=O)Nc2ncc(-c3ccccc3)s2)C1,-3.88% (active)
20,CCN(CC)CCn1c(=N)n(CC(O)c2ccc(Cl)c(Cl)c2)c2ccccc21 (stereo not given),85.3%
